{
  "source": "the OligoGym collection",
  "data": [
    {"biological_target": "NXF5", "test": "pooled miR-30 sensor sort-seq; sequence = guide strand", "details": "shRNA", "values": [
      {"sequence": "TTACATAGGCAGACTGGTCCGA", "sensor-assay potency score (higher = more potent)": 0.61},
      {"sequence": "TTGAAGTACTTGCACAAGTTGC", "sensor-assay potency score (higher = more potent)": -0.882},
      {"sequence": "TACATAGGCAGACTGGTCCGAG", "sensor-assay potency score (higher = more potent)": -0.391}
    ]},
    {"biological_target": "OAS3", "test": "pooled miR-30 sensor sort-seq; sequence = guide strand", "details": "shRNA", "values": [
      {"sequence": "TAGACTTGAGAGCTGGGCCTGG", "sensor-assay potency score (higher = more potent)": -0.478},
      {"sequence": "TAGGCTGAAAGCATCCTTCTTA", "sensor-assay potency score (higher = more potent)": 0.0263},
      {"sequence": "TTCTCTACGAACTCCTTCCGCG", "sensor-assay potency score (higher = more potent)": -0.635},
      {"sequence": "TACCAGTGCTTCACCAGCCGGA", "sensor-assay potency score (higher = more potent)": -0.364},
      {"sequence": "TTCAGAATCACAGCCACCCTTG", "sensor-assay potency score (higher = more potent)": -0.336},
      {"sequence": "TTGACCGTCCAGTAGACACAGA", "sensor-assay potency score (higher = more potent)": -0.525},
      {"sequence": "TTGTAGTCCGTGAAGCAGTTGA", "sensor-assay potency score (higher = more potent)": -0.0592},
      {"sequence": "TTTGTTCTGAGCCGCAACCTGG", "sensor-assay potency score (higher = more potent)": -1.14},
      {"sequence": "TTGAACTGGGAGTCCTTCCCGC", "sensor-assay potency score (higher = more potent)": -0.289},
      {"sequence": "TTTGGTGCCAGAACTGAGCTGC", "sensor-assay potency score (higher = more potent)": 0.736},
      {"sequence": "TTCAACATCACAGCCATCCCTT", "sensor-assay potency score (higher = more potent)": -0.469},
      {"sequence": "TGTAGCTCTGTGAAGCAGGTGG", "sensor-assay potency score (higher = more potent)": 0.189}
    ]},
    {"biological_target": "OCA2", "test": "pooled miR-30 sensor sort-seq; sequence = guide strand", "details": "shRNA", "values": [
      {"sequence": "TAACACATCCCAACAGTGCAGG", "sensor-assay potency score (higher = more potent)": -0.397},
      {"sequence": "TTTGTTCTCCAACATATTCTAT", "sensor-assay potency score (higher = more potent)": -1.25},
      {"sequence": "TTATAAAGCTTTCTGTTCCAGT", "sensor-assay potency score (higher = more potent)": -0.265},
      {"sequence": "TTTTCTTCTTCAAACAGTGGGG", "sensor-assay potency score (higher = more potent)": -0.306},
      {"sequence": "TTGAGCACCTCACACAACCTTA", "sensor-assay potency score (higher = more potent)": -0.642},
      {"sequence": "TTTGTGAAGATCACTTCTGCAA", "sensor-assay potency score (higher = more potent)": 0.623},
      {"sequence": "AACAGTGCAGGACACAACCATC", "sensor-assay potency score (higher = more potent)": -1.7},
      {"sequence": "TTCAGTTCAACAATCTCACTGG", "sensor-assay potency score (higher = more potent)": 0.691},
      {"sequence": "TTGTCTTGGATCAAGGTTGAGC", "sensor-assay potency score (higher = more potent)": -0.397},
      {"sequence": "TTGTTCTCCAACATATTCTATT", "sensor-assay potency score (higher = more potent)": -1.21},
      {"sequence": "TAGCAGGTATCTTCGCTCCCAG", "sensor-assay potency score (higher = more potent)": -0.952}
    ]},
    {"biological_target": "OCLM", "test": "pooled miR-30 sensor sort-seq; sequence = guide strand", "details": "shRNA", "values": [
      {"sequence": "TACTAATGTGTCTGCTAAGGTA", "sensor-assay potency score (higher = more potent)": -0.482},
      {"sequence": "AAGAGTATACTAATGTGTCTGC", "sensor-assay potency score (higher = more potent)": 0.0499},
      {"sequence": "TCTGCTAAGGTAAATCTTTAAC", "sensor-assay potency score (higher = more potent)": -1.77},
      {"sequence": "ACTAATGTGTCTGCTAAGGTAA", "sensor-assay potency score (higher = more potent)": -1.12},
      {"sequence": "AAAGAATACCAGGATAGCCATA", "sensor-assay potency score (higher = more potent)": -1.76},
      {"sequence": "AATACCACTCTTATAAAGGATT", "sensor-assay potency score (higher = more potent)": -1.36},
      {"sequence": "TATACTAATGTGTCTGCTAAGG", "sensor-assay potency score (higher = more potent)": -1.53},
      {"sequence": "TAGAAGAGTATACTAATGTGTC", "sensor-assay potency score (higher = more potent)": -0.0959},
      {"sequence": "ATAGAAGAGTATACTAATGTGT", "sensor-assay potency score (higher = more potent)": -0.144},
      {"sequence": "TAATACCACTCTTATAAAGGAT", "sensor-assay potency score (higher = more potent)": -0.68},
      {"sequence": "TTTAAATAGAAGAGTATACTAA", "sensor-assay potency score (higher = more potent)": -0.591},
      {"sequence": "TTAAATAGAAGAGTATACTAAT", "sensor-assay potency score (higher = more potent)": -0.462}
    ]}
  ]
}
